About 79,000 compounds went through this panel and 15% of them were active in at least one assay; those are over-represented in the sample as a whole. Values without a mark were called inactive. The source made the active and inactive calls. No stated cut-off is given here; in the data, active means growth inhibition above about 70%; inactive means the rest.
Experiments:
[1] = NCI Yeast Anticancer Drug Screen. Data for the rad52 strain (AID 147);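 further: 0% = growth of vehicle-treated control cultures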; settings: S. cerevisiae rad52 mutant growth inhibition, stronger effect = higher value
Procedure, shortened: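 Measured: yeast growth inhibition. System: strain with a defined DNA damage repair alteration. Reference: vehicle-treated control cultures.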

[2] = NCI Yeast Anticancer Drug Screen. Data for the wt1 strain (AID 149);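 further: 0% = growth of vehicle-treated wt1 cultures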; settings: S. cerevisiae wt1 strain (SPY 50644) growth inhibition, stronger effect = higher value
Procedure, shortened: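 wt1 yeast, compound-treated; % growth inhibition vs vehicle control.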

[3] = NCI Yeast Anticancer Drug Screen. Data for the rad50EPP+ strain (AID 151);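 further: 0% = growth of vehicle-treated control cultures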; settings: S. cerevisiae rad50 mutant strain, stronger effect = higher value
Procedure, shortened: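 One strain with a rad50 alteration (rad50EPP+) was compound-treated, its growth then compared to that of vehicle controls.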

[4] = NCI Yeast Anticancer Drug Screen. Data for the rad50 strain (AID 155);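 further: 0% = growth of vehicle-only cultures of the same strain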; settings: S. cerevisiae rad50 strain growth inhibition, stronger effect = higher value
Procedure, shortened: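 Genetically altered yeast (DNA repair pathway); compound treatment; growth inhibition vs vehicle ctrl.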

[5] = NCI Yeast Anticancer Drug Screen. Data for the mec2-1 strain (AID 157); settings: S. cerevisiae mec2-1 strain, stronger effect = higher value
Procedure, shortened: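 Test agents were screened against the mec2-1 yeast strain, with defined DNA repair or cell cycle alteration. Growth was scored as inhibition against vehicle-only controls.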

[6] = NCI Yeast Anticancer Drug Screen. Data for the rad14 strain (AID 159);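 further: 0% = growth of vehicle-treated control cultures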; settings: S. cerevisiae rad14 strain growth inhibition, stronger effect = higher value
Procedure, shortened: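 Test compounds were applied to a repair-deficient yeast strain. Its growth was then compared with that of cultures given vehicle alone, and inhibition was expressed relative to those controls.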

[7] = NCI Yeast Anticancer Drug Screen. Data for the sgs1 mgt1 strain (AID 161);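 further: 0% = growth of cultures given vehicle only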; settings: S. cerevisiae sgs1 mgt1 strain, stronger effect = higher value
Procedure, shortened: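 Test agents were incubated with a DNA-repair-mutant yeast strain. Growth was then read and compared against vehicle-treated controls.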

[8] = NCI Yeast Anticancer Drug Screen. Data for the CLN2oe strain (AID 163);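 further: 0% = growth of vehicle-only control cultures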; settings: S. cerevisiae CLN2oe strain, stronger effect = higher value
Procedure, shortened: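 Here, growth inhibition in a cell-cycle-altered yeast strain after compound exposure was quantified against vehicle control growth.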

[9] = NCI Yeast Anticancer Drug Screen. Data for the cln2 rad14 strain (AID 165);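 further: 0% = growth equal to vehicle treated cultures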; settings: S. cerevisiae cln2 rad14 strain, stronger effect = higher value
Procedure, shortened: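 Growth of compound-exposed yeast (cln2 rad14 genotype) measured and expressed as inhibition relative to vehicle.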

[10] = NCI Yeast Anticancer Drug Screen. Data for the bub3 strain (AID 167); settings: S. cerevisiae bub3 mutant strain, stronger effect = higher value
Procedure, shortened: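 Yeast carrying a defined mutation is treated with each compound, and growth is compared with that of vehicle-exposed cells to give inhibition.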

[11] = NCI Yeast Anticancer Drug Screen. Data for the wt2 strain (AID 169);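 further: 0% = growth of vehicle-treated yeast cultures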; settings: S. cerevisiae wt2 strain growth inhibition, stronger effect = higher value
Procedure, shortened: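 Genetically defined yeast strains from a DNA-repair/cell-cycle panel were used. Compound-exposed yeast growth was measured, and the inhibition was calculated relative to vehicle treatment.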

[12] = NCI Yeast Anticancer Drug Screen. Data for the mlh1 strain (AID 171);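 further: 0% = growth of vehicle-treated control cultures of the same strain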; settings: S. cerevisiae mlh1 strain growth inhibition, stronger effect = higher value
Procedure, shortened: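 Here the genetically defined yeast mutant is grown with each compound, and the extent to which its growth falls below that of vehicle-exposed cells is reported.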

[13] = NCI Yeast Anticancer Drug Screen. Data for the sgs1 strain (AID 173);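 further: 0% = growth of vehicle-only control cultures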; settings: S. cerevisiae sgs1 mutant, stronger effect = higher value
Procedure, shortened: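 Relative growth inhibition, referenced to vehicle, was determined in a yeast strain with a defined alteration affecting DNA damage repair or cell cycle control after compound exposure.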

[14] = NCI Yeast Anticancer Drug Screen. Data for the mlh1 rad18 strain (AID 175); settings: S. cerevisiae mlh1 rad18 strain growth inhibition, stronger effect = higher value
Procedure, shortened: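 In this whole-cell yeast screen, a strain with altered DNA damage repair is challenged with compound, and its growth is measured against matched vehicle-treated controls.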

[15] = NCI Yeast Anticancer Drug Screen. Data for the rad18 strain (AID 177); settings: S. cerevisiae rad18 mutant growth inhibition, stronger effect = higher value
Procedure, shortened: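 Screen uses a yeast strain with a defined lesion in DNA damage repair; compound effect is read as loss of growth compared to untreated vehicle cultures.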

[16] = at 5.0 µM (retest, dose inferred, filed as 0.5)
[17] = at 50.0 µM (retest, dose inferred, filed as 5.0)

In the case of Cc1cc(NCCCCCCCCNc2cc(C)nc3cc(N)ccc23)c2ccc(N)cc2n1, the growth inhibition ([1]; at 1.2 µM) is reported as -41%, the growth inhibition ([1]; at 3.7 µM) is reported as -45% and the growth inhibition ([1]; at 11.0 µM) is reported as 75% (active). For the same compound, the growth inhibition ([1]; at 33.0 µM) was 98% (active), the growth inhibition ([1]; at 100.0 µM) was 95% (active) and the growth inhibition ([2]; at 1.2 µM) was -65%. The growth inhibition ([2]; at 3.7 µM) was -41%, the growth inhibition ([2]; at 11.0 µM) was 92% (active) and the growth inhibition ([2]; at 33.0 µM) was 98% (active). For the same compound, the growth inhibition ([2]; at 100.0 µM) was 96% (active), the growth inhibition ([3]; at 1.2 µM) was -47% and the growth inhibition ([3]; at 3.7 µM) was -30%. The growth inhibition ([3]; at 11.0 µM) was 50%, the growth inhibition ([3]; at 33.0 µM) was 95% (active) and the growth inhibition ([3]; at 100.0 µM) was 95% (active). The growth inhibition ([4]; at 1.2 µM) was -39%, the growth inhibition ([4]; at 3.7 µM) was -32% and the growth inhibition [4, 16] was 15%. For the same compound, the growth inhibition ([4]; at 11.0 µM) was 92% (active), the growth inhibition ([4]; at 33.0 µM) was 97% (active) and the growth inhibition [4, 17] was 98% (active). For the same compound, the growth inhibition ([4]; at 50.0 µM) was 90.2% (active), the growth inhibition ([4]; at 100.0 µM) was 96% (active) and the growth inhibition ([5]; at 1.2 µM) was -70%. The growth inhibition ([5]; at 3.7 µM) was -55%, the growth inhibition [5, 16] was 12% and the growth inhibition ([5]; at 11.0 µM) was 91% (active). The growth inhibition ([5]; at 33.0 µM) was 98% (active), the growth inhibition [5, 17] was 98% (active) and the growth inhibition ([5]; at 50.0 µM) was 91.4% (active). For the same compound, the growth inhibition ([5]; at 100.0 µM) was 96% (active), the growth inhibition ([6]; at 1.2 µM) was -40% and the growth inhibition ([6]; at 3.7 µM) was -35%. The growth inhibition ([6]; at 11.0 µM) was 87% (active), the growth inhibition ([6]; at 33.0 µM) was 97% (active) and the growth inhibition ([6]; at 100.0 µM) was 96% (active). For the same compound, the growth inhibition [7, 16] was 8%, the growth inhibition [7, 17] was 99% (active) and the growth inhibition ([7]; at 50.0 µM) was 92.1% (active). It also gave a growth inhibition ([8]; at 1.2 µM) of -18%, a growth inhibition ([8]; at 3.7 µM) of -20% and a growth inhibition ([8]; at 11.0 µM) of 39%. The growth inhibition ([8]; at 33.0 µM) was 97% (active), the growth inhibition ([8]; at 100.0 µM) was 94% (active) and the growth inhibition [9, 16] was 18%. For the same compound, the growth inhibition [9, 17] was 98% (active), the growth inhibition ([9]; at 50.0 µM) was 88% (active) and the growth inhibition ([10]; at 1.2 µM) was -64%. For the same compound, the growth inhibition ([10]; at 3.7 µM) was -45%, the growth inhibition [10, 16] was 39% and the growth inhibition ([10]; at 11.0 µM) was 90% (active). The growth inhibition ([10]; at 33.0 µM) was 97% (active), the growth inhibition [10, 17] was 99% (active) and the growth inhibition ([10]; at 50.0 µM) was 91.5% (active). The growth inhibition ([10]; at 100.0 µM) was 93% (active), the growth inhibition ([11]; at 1.2 µM) was -39% and the growth inhibition ([11]; at 3.7 µM) was -36%. The growth inhibition ([11]; at 11.0 µM) was 55%, the growth inhibition ([11]; at 33.0 µM) was 97% (active) and the growth inhibition ([11]; at 100.0 µM) was 95% (active). For the same compound, the growth inhibition ([12]; at 1.2 µM) was -88%, the growth inhibition ([12]; at 3.7 µM) was -63% and the growth inhibition ([12]; at 11.0 µM) was 92% (active). The growth inhibition ([12]; at 33.0 µM) was 97% (active), the growth inhibition ([12]; at 100.0 µM) was 94% (active) and the growth inhibition ([13]; at 1.2 µM) was -64%. The growth inhibition ([13]; at 3.7 µM) was -72%, the growth inhibition ([13]; at 11.0 µM) was 65% and the growth inhibition ([13]; at 33.0 µM) was 95% (active). The growth inhibition ([13]; at 100.0 µM) was 94% (active), the growth inhibition [14, 16] was 7% and the growth inhibition [14, 17] was 98% (active). For the same compound, the growth inhibition ([14]; at 50.0 µM) was 89.2% (active), the growth inhibition ([15]; at 1.2 µM) was -45% and the growth inhibition ([15]; at 3.7 µM) was -65%. For the same compound, the growth inhibition ([15]; at 11.0 µM) was 66%, the growth inhibition ([15]; at 33.0 µM) was 97% (active) and the growth inhibition ([15]; at 100.0 µM) was 93% (active).

In the case of COC(=O)/C=C(/C(=O)OC)C(Cl)(Cl)Cl, the growth inhibition ([1]; at 1.2 µM) is reported as -32%, the growth inhibition ([1]; at 3.7 µM) is reported as 7% and the growth inhibition ([1]; at 11.0 µM) is reported as 47%. For the same compound, the growth inhibition ([1]; at 33.0 µM) was 97% (active), the growth inhibition ([1]; at 100.0 µM) was 100% (active) and the growth inhibition ([2]; at 1.2 µM) was -1%. For the same compound, the growth inhibition ([2]; at 3.7 µM) was 4%, the growth inhibition ([2]; at 11.0 µM) was 34% and the growth inhibition ([2]; at 33.0 µM) was 84% (active). The growth inhibition ([2]; at 100.0 µM) was 100% (active), the growth inhibition ([3]; at 1.2 µM) was 4% and the growth inhibition ([3]; at 3.7 µM) was -9%. The growth inhibition ([3]; at 11.0 µM) was 24%, the growth inhibition ([3]; at 33.0 µM) was 61% and the growth inhibition ([3]; at 100.0 µM) was 84% (active). It also gave a growth inhibition ([4]; at 1.2 µM) of 1%, a growth inhibition ([4]; at 3.7 µM) of 4% and a growth inhibition [4, 16] of 14%. For the same compound, the growth inhibition ([4]; at 11.0 µM) was 33%, the growth inhibition ([4]; at 33.0 µM) was 93% (active) and the growth inhibition [4, 17] was 88% (active). For the same compound, the growth inhibition ([4]; at 50.0 µM) was 44.8%, the growth inhibition ([4]; at 100.0 µM) was 99% (active) and the growth inhibition ([5]; at 1.2 µM) was 2%. It also gave a growth inhibition ([5]; at 3.7 µM) of 2%, a growth inhibition [5, 16] of 7% and a growth inhibition ([5]; at 11.0 µM) of 6%. For the same compound, the growth inhibition ([5]; at 33.0 µM) was 44%, the growth inhibition [5, 17] was 96% (active) and the growth inhibition ([5]; at 50.0 µM) was 22.1%.

Source: PubChem BioAssay (NCI)
